Assays:
[1] = target: Serine/threonine-protein kinase MARK2 (Homo sapiens) (UniProt Q7KZI7); conditions: at 1 µM
[2] = target: PAS domain-containing serine/threonine-protein kinase (Homo sapiens) (UniProt Q96RG2); conditions: at 0.1 µM
[3] = target: PAS domain-containing serine/threonine-protein kinase (Homo sapiens) (UniProt Q96RG2); conditions: at 1 µM
[4] = target: Phosphorylase b kinase gamma catalytic chain, skeletal muscle/heart isoform (Homo sapiens) (UniProt Q16816); conditions: at 0.1 µM
[5] = target: Phosphorylase b kinase gamma catalytic chain, skeletal muscle/heart isoform (Homo sapiens) (UniProt Q16816); conditions: at 1 µM
[6] = target: T1, Phosphorylase b kinase gamma catalytic chain, liver/testis isoform (Homo sapiens) (UniProt P15735); conditions: at 0.1 µM
T1 sequence (whole entry): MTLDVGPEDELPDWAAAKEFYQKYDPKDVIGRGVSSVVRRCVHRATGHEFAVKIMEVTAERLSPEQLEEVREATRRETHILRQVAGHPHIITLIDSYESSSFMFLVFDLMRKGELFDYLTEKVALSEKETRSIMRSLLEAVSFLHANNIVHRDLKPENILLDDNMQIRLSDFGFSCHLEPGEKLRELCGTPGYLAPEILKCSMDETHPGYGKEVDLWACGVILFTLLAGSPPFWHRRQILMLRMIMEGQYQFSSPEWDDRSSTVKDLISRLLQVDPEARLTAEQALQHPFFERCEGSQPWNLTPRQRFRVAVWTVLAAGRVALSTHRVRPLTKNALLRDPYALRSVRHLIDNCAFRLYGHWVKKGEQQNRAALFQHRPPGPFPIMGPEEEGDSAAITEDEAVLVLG

[7] = target: T1, Phosphorylase b kinase gamma catalytic chain, liver/testis isoform (Homo sapiens); conditions: at 1 µM
[8] = target: Serine/threonine-protein kinase pim-1 (Homo sapiens) (UniProt P11309); conditions: at 0.1 µM
[9] = target: Serine/threonine-protein kinase pim-1 (Homo sapiens) (UniProt P11309); conditions: at 1 µM
[10] = target: Serine/threonine-protein kinase pim-2 (Homo sapiens) (UniProt Q9P1W9); conditions: at 0.1 µM
[11] = target: Serine/threonine-protein kinase pim-2 (Homo sapiens) (UniProt Q9P1W9); conditions: at 1 µM
[12] = target: Serine/threonine-protein kinase pim-3 (Homo sapiens) (UniProt Q86V86); conditions: at 0.1 µM
[13] = target: Serine/threonine-protein kinase pim-3 (Homo sapiens) (UniProt Q86V86); conditions: at 1 µM
[14] = target: T2, MAP kinase-activated protein kinase 5 (Homo sapiens) (UniProt Q8IW41); conditions: at 0.1 µM
T2 sequence (whole entry): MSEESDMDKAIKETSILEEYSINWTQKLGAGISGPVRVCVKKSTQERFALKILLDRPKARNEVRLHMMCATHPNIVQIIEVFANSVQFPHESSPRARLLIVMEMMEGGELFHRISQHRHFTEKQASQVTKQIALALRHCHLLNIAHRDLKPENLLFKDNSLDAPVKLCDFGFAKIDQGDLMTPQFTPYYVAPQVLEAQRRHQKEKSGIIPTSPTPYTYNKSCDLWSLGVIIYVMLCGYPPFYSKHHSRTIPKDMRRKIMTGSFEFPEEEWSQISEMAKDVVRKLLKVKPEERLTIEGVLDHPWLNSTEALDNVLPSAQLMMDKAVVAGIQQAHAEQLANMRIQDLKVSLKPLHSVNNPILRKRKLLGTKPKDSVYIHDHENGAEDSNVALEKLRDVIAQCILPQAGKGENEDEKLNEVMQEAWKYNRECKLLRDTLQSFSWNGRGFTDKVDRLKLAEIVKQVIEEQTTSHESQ

[15] = target: T2, MAP kinase-activated protein kinase 5 (Homo sapiens); conditions: at 1 µM
[16] = target: Serine/threonine-protein kinase SIK1 (Homo sapiens) (UniProt P57059); conditions: at 0.1 µM
[17] = target: Serine/threonine-protein kinase SIK1 (Homo sapiens) (UniProt P57059); conditions: at 1 µM
[18] = target: Serine/threonine-protein kinase SIK2 (Homo sapiens) (UniProt Q9H0K1); conditions: at 0.1 µM
[19] = target: Serine/threonine-protein kinase SIK2 (Homo sapiens) (UniProt Q9H0K1); conditions: at 1 µM
[20] = target: T3, Serine/threonine-protein kinase TBK1 (Homo sapiens) (UniProt Q9UHD2); conditions: at 0.1 µM;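 further: values are the mean TBK1 inhibition, taken from the GSK PKIS screening data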
T3 sequence (whole entry): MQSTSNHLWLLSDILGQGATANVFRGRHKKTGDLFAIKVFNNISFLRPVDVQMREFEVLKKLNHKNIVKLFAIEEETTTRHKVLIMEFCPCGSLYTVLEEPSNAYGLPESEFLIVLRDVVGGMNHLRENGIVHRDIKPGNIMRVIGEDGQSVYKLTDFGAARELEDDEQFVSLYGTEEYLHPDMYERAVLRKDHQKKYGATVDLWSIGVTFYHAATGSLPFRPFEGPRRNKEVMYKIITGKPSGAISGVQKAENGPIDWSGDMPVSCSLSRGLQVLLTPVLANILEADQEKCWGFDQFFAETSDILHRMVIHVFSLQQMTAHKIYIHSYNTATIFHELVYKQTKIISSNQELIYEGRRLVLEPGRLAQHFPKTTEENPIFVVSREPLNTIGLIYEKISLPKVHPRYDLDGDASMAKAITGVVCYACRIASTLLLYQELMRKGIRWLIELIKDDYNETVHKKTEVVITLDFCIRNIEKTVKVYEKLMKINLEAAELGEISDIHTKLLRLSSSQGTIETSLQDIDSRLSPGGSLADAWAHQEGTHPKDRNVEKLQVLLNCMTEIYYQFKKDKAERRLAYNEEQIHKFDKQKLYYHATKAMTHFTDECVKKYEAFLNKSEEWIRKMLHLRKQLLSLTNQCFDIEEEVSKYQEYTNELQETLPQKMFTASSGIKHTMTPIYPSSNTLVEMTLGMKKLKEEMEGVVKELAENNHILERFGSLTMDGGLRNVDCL

Phosphorylase b kinase gamma catalytic chain, skeletal muscle/heart isoform (Homo sapiens), sequence (Q16816 whole entry, looked up, canonical isoform): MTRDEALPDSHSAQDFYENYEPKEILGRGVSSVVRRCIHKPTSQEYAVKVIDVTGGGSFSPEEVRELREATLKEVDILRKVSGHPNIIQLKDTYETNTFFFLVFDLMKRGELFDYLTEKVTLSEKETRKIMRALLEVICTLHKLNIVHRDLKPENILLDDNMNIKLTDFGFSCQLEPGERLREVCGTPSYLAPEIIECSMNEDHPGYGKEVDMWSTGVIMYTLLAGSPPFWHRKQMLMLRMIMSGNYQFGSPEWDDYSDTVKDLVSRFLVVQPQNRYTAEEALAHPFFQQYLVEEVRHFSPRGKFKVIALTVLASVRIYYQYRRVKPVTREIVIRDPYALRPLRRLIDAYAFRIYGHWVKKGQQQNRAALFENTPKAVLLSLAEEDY
Serine/threonine-protein kinase SIK2 (Homo sapiens), sequence (Q9H0K1 whole entry, looked up): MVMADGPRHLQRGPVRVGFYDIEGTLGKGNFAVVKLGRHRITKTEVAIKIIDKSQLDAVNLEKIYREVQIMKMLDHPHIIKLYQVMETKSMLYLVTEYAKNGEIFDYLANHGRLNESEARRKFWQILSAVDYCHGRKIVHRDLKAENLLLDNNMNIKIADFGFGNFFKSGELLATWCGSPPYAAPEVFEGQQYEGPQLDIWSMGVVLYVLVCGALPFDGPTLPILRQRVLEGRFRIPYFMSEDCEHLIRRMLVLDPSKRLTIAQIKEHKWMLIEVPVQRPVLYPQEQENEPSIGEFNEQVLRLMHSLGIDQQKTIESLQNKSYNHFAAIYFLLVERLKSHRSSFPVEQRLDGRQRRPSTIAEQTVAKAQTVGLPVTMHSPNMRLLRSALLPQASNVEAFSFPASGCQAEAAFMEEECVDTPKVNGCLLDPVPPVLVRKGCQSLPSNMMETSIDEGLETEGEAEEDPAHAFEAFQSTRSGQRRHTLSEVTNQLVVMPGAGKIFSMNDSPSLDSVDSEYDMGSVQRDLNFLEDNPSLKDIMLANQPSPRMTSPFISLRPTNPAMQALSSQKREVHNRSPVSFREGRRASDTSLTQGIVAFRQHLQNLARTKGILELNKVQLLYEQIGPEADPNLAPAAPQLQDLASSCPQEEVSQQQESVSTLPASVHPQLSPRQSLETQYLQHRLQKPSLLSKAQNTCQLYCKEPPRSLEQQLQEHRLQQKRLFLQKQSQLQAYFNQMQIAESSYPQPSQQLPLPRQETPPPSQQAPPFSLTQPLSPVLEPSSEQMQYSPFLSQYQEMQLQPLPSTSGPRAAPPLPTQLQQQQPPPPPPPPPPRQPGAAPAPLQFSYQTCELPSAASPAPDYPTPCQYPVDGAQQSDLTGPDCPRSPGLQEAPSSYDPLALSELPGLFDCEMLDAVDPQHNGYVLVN
Serine/threonine-protein kinase SIK1 (Homo sapiens), sequence (P57059 whole entry): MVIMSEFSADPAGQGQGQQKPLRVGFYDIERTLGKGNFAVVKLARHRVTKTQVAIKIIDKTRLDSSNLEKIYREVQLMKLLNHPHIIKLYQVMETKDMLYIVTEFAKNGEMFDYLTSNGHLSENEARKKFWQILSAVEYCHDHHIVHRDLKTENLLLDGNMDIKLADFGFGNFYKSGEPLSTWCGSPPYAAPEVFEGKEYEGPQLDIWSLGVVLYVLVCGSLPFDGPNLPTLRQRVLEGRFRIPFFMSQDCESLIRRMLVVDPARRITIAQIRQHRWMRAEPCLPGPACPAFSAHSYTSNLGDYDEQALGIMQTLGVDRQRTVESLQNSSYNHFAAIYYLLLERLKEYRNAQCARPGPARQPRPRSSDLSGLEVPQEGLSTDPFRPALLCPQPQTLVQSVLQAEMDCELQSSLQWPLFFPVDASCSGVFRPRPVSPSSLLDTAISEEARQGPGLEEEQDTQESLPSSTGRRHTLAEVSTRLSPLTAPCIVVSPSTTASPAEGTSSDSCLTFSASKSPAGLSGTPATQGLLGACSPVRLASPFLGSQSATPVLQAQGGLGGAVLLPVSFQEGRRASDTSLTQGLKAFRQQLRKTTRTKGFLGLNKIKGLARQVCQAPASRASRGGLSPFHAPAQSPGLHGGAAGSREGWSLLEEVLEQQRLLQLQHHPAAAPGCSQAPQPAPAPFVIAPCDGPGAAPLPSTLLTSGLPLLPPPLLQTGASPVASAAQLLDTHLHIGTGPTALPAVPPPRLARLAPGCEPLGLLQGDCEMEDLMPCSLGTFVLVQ
Serine/threonine-protein kinase MARK2 (Homo sapiens), sequence (Q7KZI7 whole entry, the tested form may be a part): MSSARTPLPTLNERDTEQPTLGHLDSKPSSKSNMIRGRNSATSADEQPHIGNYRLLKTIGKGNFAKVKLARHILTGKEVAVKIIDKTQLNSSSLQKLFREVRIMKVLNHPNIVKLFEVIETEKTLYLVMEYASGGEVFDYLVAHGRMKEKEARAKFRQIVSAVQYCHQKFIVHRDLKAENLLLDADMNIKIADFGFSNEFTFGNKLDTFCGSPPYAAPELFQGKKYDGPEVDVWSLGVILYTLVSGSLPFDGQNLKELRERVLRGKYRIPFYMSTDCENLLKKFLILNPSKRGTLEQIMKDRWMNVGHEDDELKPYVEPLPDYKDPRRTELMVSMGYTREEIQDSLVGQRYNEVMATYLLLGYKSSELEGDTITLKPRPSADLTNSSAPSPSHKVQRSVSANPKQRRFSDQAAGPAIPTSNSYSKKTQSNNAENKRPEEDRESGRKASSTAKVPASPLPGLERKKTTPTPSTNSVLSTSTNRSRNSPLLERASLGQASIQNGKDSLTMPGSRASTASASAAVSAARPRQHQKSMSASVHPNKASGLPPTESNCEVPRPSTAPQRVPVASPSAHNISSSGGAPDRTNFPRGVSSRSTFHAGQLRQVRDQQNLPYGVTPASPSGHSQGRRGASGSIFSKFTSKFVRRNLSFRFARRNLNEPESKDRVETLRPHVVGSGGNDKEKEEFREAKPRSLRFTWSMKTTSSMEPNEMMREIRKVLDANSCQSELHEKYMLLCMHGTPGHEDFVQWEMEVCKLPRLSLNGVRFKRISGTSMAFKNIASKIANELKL
Serine/threonine-protein kinase pim-1 (Homo sapiens), sequence (P11309 whole entry, looked up): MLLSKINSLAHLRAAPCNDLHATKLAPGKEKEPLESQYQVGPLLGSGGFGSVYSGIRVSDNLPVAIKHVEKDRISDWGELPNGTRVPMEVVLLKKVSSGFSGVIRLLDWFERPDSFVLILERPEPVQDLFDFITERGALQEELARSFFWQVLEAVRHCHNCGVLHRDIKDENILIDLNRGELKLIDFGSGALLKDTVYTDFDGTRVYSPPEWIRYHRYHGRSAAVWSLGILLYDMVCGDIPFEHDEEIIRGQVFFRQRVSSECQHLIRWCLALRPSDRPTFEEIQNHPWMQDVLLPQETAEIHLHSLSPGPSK
PAS domain-containing serine/threonine-protein kinase (Homo sapiens), sequence (Q96RG2 whole entry, the tested form may be a part, canonical isoform): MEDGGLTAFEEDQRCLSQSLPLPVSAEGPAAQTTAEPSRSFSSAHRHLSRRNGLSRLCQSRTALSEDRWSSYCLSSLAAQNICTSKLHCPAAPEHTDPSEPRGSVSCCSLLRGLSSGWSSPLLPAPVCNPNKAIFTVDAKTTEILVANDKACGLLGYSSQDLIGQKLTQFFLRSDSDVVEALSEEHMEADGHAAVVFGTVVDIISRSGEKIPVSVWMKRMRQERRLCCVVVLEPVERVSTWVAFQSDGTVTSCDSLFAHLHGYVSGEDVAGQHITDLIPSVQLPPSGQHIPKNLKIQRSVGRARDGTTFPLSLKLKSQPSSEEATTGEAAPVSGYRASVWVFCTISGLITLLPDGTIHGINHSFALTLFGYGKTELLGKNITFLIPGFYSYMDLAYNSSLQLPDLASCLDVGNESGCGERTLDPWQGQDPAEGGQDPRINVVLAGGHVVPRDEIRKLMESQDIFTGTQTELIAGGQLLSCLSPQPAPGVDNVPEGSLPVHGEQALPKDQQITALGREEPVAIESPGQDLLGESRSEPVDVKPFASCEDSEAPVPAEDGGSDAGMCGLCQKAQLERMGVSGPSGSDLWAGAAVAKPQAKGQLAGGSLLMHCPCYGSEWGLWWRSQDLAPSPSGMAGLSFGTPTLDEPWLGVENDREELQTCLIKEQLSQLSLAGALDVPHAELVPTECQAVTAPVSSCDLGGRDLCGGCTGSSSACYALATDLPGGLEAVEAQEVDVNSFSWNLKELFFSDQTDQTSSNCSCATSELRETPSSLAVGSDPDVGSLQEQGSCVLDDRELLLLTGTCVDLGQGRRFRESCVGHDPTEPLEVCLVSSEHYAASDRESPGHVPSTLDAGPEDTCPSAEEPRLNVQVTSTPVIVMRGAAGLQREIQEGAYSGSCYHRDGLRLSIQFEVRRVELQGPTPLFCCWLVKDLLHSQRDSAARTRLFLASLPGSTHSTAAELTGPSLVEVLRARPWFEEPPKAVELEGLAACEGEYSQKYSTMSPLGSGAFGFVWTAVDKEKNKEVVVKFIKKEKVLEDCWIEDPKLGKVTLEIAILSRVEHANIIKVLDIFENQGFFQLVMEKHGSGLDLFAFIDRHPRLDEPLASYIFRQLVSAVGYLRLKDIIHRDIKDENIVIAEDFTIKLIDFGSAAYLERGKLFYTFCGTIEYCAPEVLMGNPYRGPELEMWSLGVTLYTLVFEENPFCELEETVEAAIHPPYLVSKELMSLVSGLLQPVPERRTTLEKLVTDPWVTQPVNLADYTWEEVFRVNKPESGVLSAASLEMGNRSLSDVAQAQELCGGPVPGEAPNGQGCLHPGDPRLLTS

Structure (SMILES) | inhibition [1] [%] | inhibition [2] [%] | inhibition [3] [%] | inhibition [4] [%] | inhibition [5] [%] | inhibition [6] [%] | inhibition [7] [%] | inhibition [8] [%] | inhibition [9] [%] | inhibition [10] [%] | inhibition [11] [%] | inhibition [12] [%] | inhibition [13] [%] | inhibition [14] [%] | inhibition [15] [%] | inhibition [16] [%] | inhibition [17] [%] | inhibition [18] [%] | inhibition [19] [%] | inhibition [20] [%]
COc1ccc2ncn(-c3cc(O[C@H](C)c4ccccc4Cl)c(C(N)=O)s3)c2c1 | 0.49 | -0.21 | 0.54 | 5.98 | 7.62 | 6 | 5 | -0.74 | 3.29 | -3.96 | -2.83 | 0.05 | 4.48 | 1.58 | 1.26 | 4.44 | 11.2 | 2.04 | 0.17 | 2.41
COc1cc(C)c(N(C)C(=O)CN(C)C)cc1Nc1nc(Nc2cccc(F)c2C(N)=O)c2cc[nH]c2n1 | 1.79 | 0.61 | -1.13 | -1.13 | 2.95 | 3.64 | -0.16 | 1.05 | 3.33 | -3.42 | -2.78 | -0.52 | 0.76 | 0.02 | -1.14 | 3.07 | 5.4 | 4.5 | 2.04 | 1.26
NC(=O)Cc1ccccc1Oc1nccc(-c2c(-c3ccc(F)cc3)ncn2C2CCNCC2)n1 | 2.22 | 0.15 | -0.7 | 4.43 | 6.28 | 2.61 | 0.83 | 0.4 | 0.97 | 0.18 | 0.59 | -1.38 | 0.63 | 0.43 | -0.72 | 3.93 | 4.7 | 3.81 | -3.54 | 5.2
COc1cc(Nc2ncc3c(C)nc(-c4cccc(C(F)(F)F)c4)n3n2)cc(OC)c1OC | 3.54 | -0.04 | 0.78 | 5.08 | 11.8 | 4.94 | 6.94 | 0.28 | 2 | 0.34 | 3.02 | 3.42 | 6.73 | 1.19 | 2.92 | 3.9 | 15.9 | 10.9 | 13.5 | 1.64
CCC(=O)Nc1ccc(C)c(-c2ccc(C(=O)NCC3CC3)cc2)c1 | 1.92 | -0.16 | -0.9 | 1.26 | 4.36 | 2.68 | 2.43 | 1.37 | 1.55 | -2.01 | 0.38 | 0.17 | 0.73 | 0.96 | 0.76 | 4.61 | 5.28 | 4.06 | 6.63 | 2.36
O=C(Nc1ccc(Oc2ccc3[nH]c(NC(=O)c4ccccc4)nc3c2)cc1)Nc1cc(C(F)(F)F)ccc1F | 1.49 | 0.68 | 0.73 | 1.45 | 7.47 | 3.99 | 4.6 | 0.97 | 0.07 | -0.34 | -0.13 | 0.85 | -0.27 | 0.86 | 0.98 | 5.14 | 9.55 | 6.29 | 6.45 | 0.91
Fc1ccc(-c2nc3n(c2-c2ccncc2)CCS3)cc1 | 1.88 | -0.27 | -1.64 | 5.2 | 4.39 | 4.24 | 2.33 | 0.77 | 2.11 | -3.25 | -3.08 | -1.3 | -1.87 | 1.2 | 0.34 | 5 | 13.5 | 1.21 | 7.35 | 2.27
